Screening data as filed in PubChem.
A selection: hits, their analogues and other compounds. The true share with any hit is near 4.7%.
TRHR enhancer: allosteric enhancers of human TRH receptor; P34981; TRHR cells, fluo-8 calcium fluorescence, EC20 TRH enhancement; enhancement, % at 2 µM; hit rate 0.66% among 360,000; in the data active means enhancement above about 30%; further: 0% is about no effect
Target sequence (P34981 whole entry, looked up): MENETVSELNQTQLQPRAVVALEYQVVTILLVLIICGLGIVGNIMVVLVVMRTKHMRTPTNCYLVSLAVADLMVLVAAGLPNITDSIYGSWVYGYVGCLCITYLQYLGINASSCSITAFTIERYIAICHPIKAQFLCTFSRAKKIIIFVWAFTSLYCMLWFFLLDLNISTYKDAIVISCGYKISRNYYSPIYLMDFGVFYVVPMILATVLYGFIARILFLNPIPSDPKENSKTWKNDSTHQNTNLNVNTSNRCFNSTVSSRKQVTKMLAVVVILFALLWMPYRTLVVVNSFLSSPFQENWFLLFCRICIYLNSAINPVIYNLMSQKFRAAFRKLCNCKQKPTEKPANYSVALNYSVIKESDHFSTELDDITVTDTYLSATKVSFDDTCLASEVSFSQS
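Enhancer read-out: after compound pinning and an initial kinetic agonist-mode read, an EC20 of TRH (10 nM final) was injected and fluo-8 calcium signal (Ex 480/Em 530) followed at 1 s/cycle for 100 cycles in TRHR-expressing cells.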
D1 ag: human D1 receptor agonism; hit rate 1% among 360,000; HEK293 T-REx D1 cells, calcium flux, agonist mode; AID 504660; P21728; activation, % at 2 µM; further: 0% is about no effect
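Inducible HEK293 T-REx D1 cells, force-coupled to calcium signalling, were plated at 4000 cells/well with tetracycline and held overnight at 30 C. After no-wash calcium dye loading, compound-evoked calcium rise over 180 s flagged agonists.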
D1 PAM: human D1 dopamine receptor positive modulation; hit rate 0.036% among 360,000; potentiation, % at 10 µM; P21728; HEK293 TREx D1 cells, calcium flux, dopamine EC20 potentiation; AID 504651; in the data active means potentiation above about 30%; further: 0% is about no effect
D1 antagonist: blocks dopamine activation of the human D1 receptor | HEK293 TREx D1 cells, calcium flux, dopamine EC80; hits give low values | hit rate 3.2% among 360,000 | activity change, negative = inhibition, % at 10 µM | AID 504652 | P21728; in the data active means activity change below about -30%; further: on the % scale 0 is the no-effect control and ±100 the full control effect
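Compound effects on dopamine-evoked calcium signalling were measured in tetracycline-induced HEK293 Trex D1 cells. Dopamine at EC80 followed a 180 s compound pre-read, and fluorescence was tracked kinetically for 180 s more.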
TRHR agonist: agonists of human TRH receptor; P34981; TRHR cells, calcium flux fluo-8, FDSS agonist mode; activation, % at 2 µM; hit rate 0.18% among 360,000; AID 493084; further: 0% is about no effect
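TRHR-expressing cells, plated overnight in medium with 10% serum, were loaded with fluo-8 calcium dye at room temperature. After a 10 s baseline, library compound was pin-added and calcium release was recorded kinetically (ex 480/em 530) as agonist response.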
Starred values were filed as active, the others as inactive; / = not tested or not shown; ! = repeats disagree. Unless noted, no stated cut-off is given here; in the data, active means activation above about 30%; inactive means the rest.

SMILES | TRHR enhancer | D1 ag | D1 PAM | D1 antagonist | TRHR agonist
Cc1nnc(SCc2cc([N+](=O)[O-])cc3c2OCOC3)n(N)c1=O | 8 | 2 | -6 | -42* | 0
COc1ccc(C(C)=O)cc1COC(=O)CNC(=O)c1ccc(Cl)cc1 | -8 | 4 | -5 | -2 | -2
Cc1ccc(S(=O)(=O)NCC2CCC(C(=O)NCc3ccccn3)CC2)cc1 (stereo not given) | 24 | 3 | -3 | 27 | 0
CN(C)CCNC(=O)C(=O)NCC(c1cccnc1)N1CCN(c2ccc(F)cc2)CC1 (stereo not given) | -6 | -1 | 3 | -2 | 0
O=C(NCCC1=CCCCC1)c1cccc(S(=O)(=O)N2CCCCC2)c1 | 2 | 6 | -8 | -39* | 1
CCOc1ccc(NC(=O)CN(C)C(=O)c2ccc(OCC3CCCO3)cc2)cc1OCC (stereo not given) | 0 | 1 | -10 | -42* | 0
Cc1nn2c(=O)cc(COC(=O)c3cccc(NC(=O)COc4ccccc4C)c3)nc2s1 | 6 | -1 | -1 | -15 | 0
CCCCn1c(=N)n(CCCOc2ccc(F)cc2)c2ccccc21 | 4 | 79* | -7 | -5 | -1
COc1ccc(-c2cc(C(F)(F)F)n3nc(C(=O)N4CCCCC4)cc3n2)cc1 | -5 | 0 | -3 | -11 | 0
CCN(CC)S(=O)(=O)c1ccc(S(=O)(=O)N(Cc2ccccn2)Cc2ccco2)cc1 | 1 | 31* | -12 | -56* | -1
O=C(NCc1ccccc1Cl)NCc1ccccc1Cl | -3 | 0 | 2 | -10 | 0
Cc1ccccc1OCC(=O)Nc1nnc(SCc2cc(=O)n3cc(Cl)ccc3n2)s1 | 0 | -1 | 0 | 4 | 0
Cc1ccc(CS(=O)(=O)CCC(=O)NCc2cccs2)cc1 | 3 | -1 | -8 | -32* | -1
Cc1nnc2c(N3CCN(CCO)CC3)nc3ccccc3n12 | 4 | 4 | -1 | -6 | 1
CC(=O)OC1CC(C)N(C(=O)c2ccccc2)c2ccc(C)cc21 (stereo not given) | -2 | 2 | 0 | -5 | -1
CCOC(=O)c1c(NC(=O)CSc2nnc(-c3cccnc3)o2)sc(C(C)=O)c1C | 14 | 1 | 5 | -35* | 0
C/C(=N\NC(=O)c1ccco1)c1ccc(C(=O)O)s1 | -2 | 5 | 3 | 7 | 0
Fc1ccccc1CNC(=S)Nc1cccc(C(F)(F)F)c1 | -5 | 25 | -19 | -44* | 2
C#CCOCCOCCOCCNc1nc(N2CCN(C(=O)CCCCCCCCCCNC(=O)[C@H](CCCCN)n3cc(C[C@@H](C)CC)nn3)CC2)nc(N2CCN(C(=O)CCCCCCCCCCNC(=O)[C@H](CCCN=C(N)N)n3cc(C[C@@H](C)CC)nn3)CC2)n1 | -2 | 2 | -8 | -12 | 0
CCOc1ccc(C2C(=O)N(C3CCCCC3)CC(=O)N2C2CCCC2)cc1OC (stereo not given) | 6 | -5 | 0 | -7 | -1
O=C(Nc1ccncc1NC(=O)c1cccc([N+](=O)[O-])c1)c1cccc([N+](=O)[O-])c1 | 7 | 0 | -2 | -8 | 0
O=C(O)CC(CNS(=O)(=O)c1ccccc1)c1ccccc1 (stereo not given) | -5 | -1 | -8 | -33* | 1
Cn1cc(-c2nnnn2-c2cccc(C(F)(F)F)c2)c(C(F)(F)F)n1 | 18 | 26 | -11 | -37* | -1
O=C(NCCCN1CCOCC1)c1ccc(Br)cc1 | -7 | 2 | -4 | 29 | 0
O=C(Nc1ccncc1)c1sc2ccccc2c1Cl | 4 | 6 | -7 | -41* | 0
SMILES | TRHR enhancer | D1 ag | D1 PAM | D1 antagonist | TRHR agonist
COc1ccc(Cl)cc1C(=O)NCCN(C)C | 5 | 3 | -5 | 7 | 1
Cc1ccc(C(=O)NCC(=O)OCC(=O)c2ccc(C)c([N+](=O)[O-])c2)cc1 | -6 | 1 | -24 | -46* | -2
C#CCOCCOCCOCCNc1nc(N2CCN(C(=O)CCCCCCCCCCNC(=O)[C@H](CCCCN)n3cc(CCO)nn3)CC2)nc(N2CCN(C(=O)CCCCCCCCCCNC(=O)[C@H](CCCCN)n3cc(C[C@@H](C)CC)nn3)CC2)n1 | -4 | 70* | 13 | 30 | 1
COc1ccc(N(CC(=O)Nc2c(C)n(C)n(-c3ccccc3)c2=O)S(=O)(=O)c2ccc(C)cc2)cc1 | 30* | 3 | -5 | -5 | -1
CN1CCN(c2ccc(NC(=O)CSc3ccccc3)cc2F)CC1 | -5 | 6 | -17 | -53* | 0
Cc1ccc(OCCn2nc3ccccc3n2)c(C)c1 | 39* | 4 | -13 | -24 | 1
CCc1ccc2c(c1)NC(c1ccc(C)cc1)=NC(c1cccs1)=N2 | 1 | 0 | 2 | -1 | -1
COc1ccc(CCC(=O)Nc2cccc(S(=O)(=O)N3CCCCCC3)c2)cc1OC | -7 | 10 | -4 | -31* | 0
O=C(Nc1nnc(-c2ccccc2)o1)c1nc2ccccc2s1 | -8 | 164* | -13 | -25 | 31*
CCOc1ccc(NC(=O)C2CCCN(c3ccc(Sc4ccc(C)cc4)nn3)C2)cc1 (stereo not given) | 5 | 1 | 1 | -3 | 0
CCCN1CCN(CCCNC(=O)Cn2c(-c3cccs3)cc3cc(Cl)ccc32)CC1 | 2 | 35* | -1 | -18 | 1
Cc1cc(-c2nn3c(-c4ccccc4)nnc3s2)c2ccccc2n1 | -2 | -1 | -6 | -33* | 0
Cc1ccccc1NC(=O)Nc1ccc2c(c1)OCO2 | -2 | 2 | -7 | -20 | 1
CC(C)(C)c1ccccc1OCCCCCNCCO | 22 | 33* | -6 | 18 | 3
CCOc1ccccc1Nc1nc(-c2cccc(Cl)c2)c2c(n1)-c1ccccc1OC2 | -5 | -1 | 0 | 0 | 0
O=C(NCc1ccco1)c1ccccc1 | 6 | 0 | -6 | 0 | 1
CC(C)c1ccc(OCC(O)CNC(C)c2ccccc2)cc1 (stereo not given) | 1 | 15 | 11 | 2 | 5
S=C(Nc1ccc2nsnc2c1)NC1CCCCC1 | 7 | 46* | -7 | -16 | -2
COC(=O)c1ccccc1NC(=O)c1c(C)oc2ncn(C)c(=O)c12 | 3 | -1 | 1 | -20 | 0
O=C(O)c1ccc(NC(=S)N2CCCCC2)cc1 | 0 | 0 | -8 | -73* | 1
CN(Cc1ccco1)c1ncnc2ccc(-c3ccoc3)cc12 | 6 | -2 | 3 | 5 | -1
